Rows were chosen to be rich in hits. Some 3.4% of all compounds tested hit in one or more screens of this group.
PAFAH1B3 inh: PAFAH1B3 enzyme inhibitors, primary screen, biochemical, fluorescence polarization, human. recombinant PAFAH1B3, FP-rhodamine probe. AID 492972, 2010. Platelet-activating factor acetylhydrolase IB subunit alpha1 (Homo sapiens), Q15102. 340,000 compounds, 0.28% hits. inhibition, % at 3.39 µM;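 active means inhibition above the screen-wide average of all tested compounds plus 3 SD, cut at about 25% in these data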
PP5 primary: PP5 phosphatase inhibitors, primary screen, biochemical, fluorescence; Serine/threonine-protein phosphatase 5 (Homo sapiens), P53041; purified PP5c, OMFP substrate fluorescence; inhibition, % at 6.7 µM; 320,000 compounds, 0.18% hits; AID 1987, 2009;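 active means inhibition above the campaign's mean inhibition across all tested compounds plus 3 SD, cut at about 9.5% in these data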
Target sequence (P53041 whole entry, looked up): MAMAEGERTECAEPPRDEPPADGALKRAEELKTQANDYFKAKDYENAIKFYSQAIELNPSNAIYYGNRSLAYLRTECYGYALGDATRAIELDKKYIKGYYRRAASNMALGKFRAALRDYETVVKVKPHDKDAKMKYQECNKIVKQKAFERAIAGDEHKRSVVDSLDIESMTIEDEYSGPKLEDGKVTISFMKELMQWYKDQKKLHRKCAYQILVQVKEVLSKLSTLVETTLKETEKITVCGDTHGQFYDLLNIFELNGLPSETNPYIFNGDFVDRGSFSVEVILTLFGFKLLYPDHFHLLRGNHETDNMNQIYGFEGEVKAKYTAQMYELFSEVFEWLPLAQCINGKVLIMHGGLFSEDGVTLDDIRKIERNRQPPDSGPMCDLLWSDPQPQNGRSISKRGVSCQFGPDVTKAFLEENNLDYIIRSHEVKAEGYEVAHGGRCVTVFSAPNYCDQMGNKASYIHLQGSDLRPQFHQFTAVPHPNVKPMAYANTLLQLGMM
pPAFAH inh: pPAFAH enzyme inhibitors, primary screen, biochemical, fluorescence polarization, human. inhibition, % at 3.39 µM. 330,000 compounds, 1.5% hits. recombinant pPAFAH, FP-rhodamine probe fluorescence polarization. AID 463082, 2010;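 active means inhibition above the mean inhibition across the screen plus 3 SD, cut at about 25% in these data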;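 further: inhibitors block binding of the rhodamine activity-based probe so polarization drops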
PAFAH1B2 inh: PAFAH1B2 enzyme inhibitors, primary screen, biochemical, fluorescence polarization, human | Platelet-activating factor acetylhydrolase IB subunit alpha2 (Homo sapiens), P68402 | 340,000 compounds, 1.2% hits | recombinant PAFAH1B2, FP-rhodamine activity probe | inhibition, % at 3.39 µM;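 active means inhibition above the mean of all tested compounds plus 3 SD, cut at about 24% in these data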
PP1 inh: PP1-alpha phosphatase inhibitors, primary screen, counter-screen for PP5 inhibitor project, biochemical, fluorescence, OMFP substrate, single point | Serine/threonine-protein phosphatase PP1-alpha catalytic subunit (Homo sapiens), P62136 | AID 2235, 2010 | purified PP1alpha | inhibition, % at 6.7 µM | 320,000 compounds, 0.9% hits;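 active means inhibition above the mean inhibition of all tested compounds plus 3 SD, computed separately for each screening campaign, cut at about 15% in these data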
PAFAH2 inh: PAFAH2 enzyme inhibitors, primary screen, biochemical, fluorescence polarization, human; Platelet-activating factor acetylhydrolase 2, cytoplasmic (Homo sapiens), Q99487; 340,000 compounds, 0.99% hits; inhibition, % at 3.39 µM; recombinant PAFAH2, FP-rhodamine activity probe; AID 492956, 2010;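 active means inhibition above the mean over all tested compounds plus 3 SD, cut at about 30% in these data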;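 further: inhibitors block probe labeling of enzyme so polarization drops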
Large screens that a line does not name were inactive.

COc1cccc(/C=C/C(=O)OCC(=O)NCC2CCCO2)c1 (stereo not drawn)	none
COc1ccc(C(=O)NC(=S)Nc2ccc(N3CCCC3)cc2)cc1	none
CC(C)Nc1nnc(SCC(=O)c2c(N)n(Cc3ccccc3)c(=O)n(C)c2=O)s1	none
CN(NS(=O)(=O)c1ccc(Cl)cc1)c1ncc(C(F)(F)F)cc1Cl	PAFAH1B2 inh 28
COc1ccccc1OCc1nnc(SCC(=O)N2CCCC2)o1	none
CCOC(=O)C(CC)Sc1nc2c(cnn2-c2ccccc2)c(=O)[nH]1 (stereo not drawn)	none
CC1C(=O)Nc2ccc(S(=O)(=O)NCc3ccc(Cl)cc3)cc2NC1=O (stereo not drawn)	none
O=C1NC(c2ccc(Cl)c([N+](=O)[O-])c2)Nc2ccccc21 (stereo not drawn)	none
CCOC(=O)c1c2c3c(cccc3n(C)c1=O)C(=O)c1ccccc1-2	PAFAH1B3 inh 26.1, pPAFAH inh 31.0
COc1ccc(/C=C2/C(=O)N(Cc3ccccc3)N=C2C)cc1	none
CC[C@]12c3[nH]c4cc(CCC(=O)N(C)C)ccc4c3CCN1C(=O)[C@@H](CC(=O)NC/C=C(\C)CCC=C(C)C)C[C@@H]2C(=O)N1CCN(C(=O)C2CC2)CC1	pPAFAH inh 29 (no result: PP5 primary, PP1 inh)
CCOc1ccc(/C=N/NC(=O)c2cc3c(OC)cccc3[nH]2)cc1	PP1 inh 16.1
COc1ccc(N2CCN(C(CNC(=O)C3CCCCC3)c3cccnc3)CC2)cc1 (stereo not drawn)	none
Cc1ccc(C=C2C(Cl)=C(Cl)C(Cl)=C2Cl)cc1	pPAFAH inh 41.5 (no result: PAFAH1B3 inh, PAFAH1B2 inh, PAFAH2 inh)
CC(=O)Nc1ccc(NS(=O)(=O)c2ccc3ccccc3c2)cc1	none
O=C(Nc1ccccn1)c1ccc([N+](=O)[O-])o1	none
Cc1sc(-c2ccccn2)nc1OC(=O)c1cccc(Cl)c1Cl	none
COc1ccc(S(=O)(=O)Nc2ccc(Nc3ccccc3)cc2)cc1	pPAFAH inh 27.1 (no result: PAFAH1B3 inh, PAFAH1B2 inh, PAFAH2 inh)
CCOC(=O)C1=C(CSc2nc3c(cc2C#N)CN(C)CC3)OC(N)=C(C#N)C1c1ccc(Cl)cc1 (stereo not drawn)	pPAFAH inh 29
O=C(O)CCCn1cc(NC(=O)c2cccc(F)c2)cn1	none
COc1ccc(CCNC(=O)COC(=O)c2sc(C)nc2C)cc1	none
N#Cc1c(N)sc2c1CCCCCC2	PAFAH1B2 inh 28.5
O=C(COC(=O)Cc1ccc(Br)cc1)Nc1ccc(Cl)cn1	pPAFAH inh 25.5 (no result: PP5 primary, PP1 inh)
O=C(OCc1ccc([N+](=O)[O-])cc1)C1CC(=O)N(Cc2ccccc2)C1 (stereo not drawn)	none (no result: PP5 primary, PP1 inh)
O=C(O)c1cccc(NC(=S)N/N=C/c2ccccc2OCc2cccc(Br)c2)c1	none (no result: PP5 primary, pPAFAH inh, PP1 inh)
COc1ccc2nc(Cl)c(/C=N/Nc3ccccn3)cc2c1	PP1 inh 15.9
Cc1ccc(CN2CC(C(=O)Nc3nnc(SCc4c(Cl)cccc4Cl)s3)CC2=O)cc1 (stereo not drawn)	PP1 inh 16.2
COc1cc(C(C)=O)ccc1OCC(=O)NCC(c1ccc(F)cc1)N1CCOCC1 (stereo not drawn)	pPAFAH inh 28 (no result: PP5 primary, PP1 inh)
CCn1cc([N+](=O)[O-])c(C(=O)Nc2ccn(C34CC5CC(CC(C5)C3)C4)n2)n1	PAFAH1B2 inh 29.0
Cc1ccc(C(=O)CCC(=O)OCC(=O)Nc2ccccc2SCC#N)cc1	pPAFAH inh 27
CN(C)c1ccc(N=Nc2ccc(S(=O)(=O)O)cc2)c2ccccc12	pPAFAH inh 30
CC(=O)N1CCN(c2ccccc2NC(=O)COc2ccc(Br)cc2)CC1	none
CC1(C)Cc2c(C#N)c(N)sc(=S)c2CS1	none
O=C(O)Cc1ccc2c(c1)N(S(=O)(=O)c1cccc(C(F)(F)F)c1)CC(C(=O)O)O2 (stereo not drawn)	PAFAH1B2 inh 26.7
COc1ccc(OC)c(/C=N/NC(=O)c2cc3c(OC)cccc3[nH]2)c1	pPAFAH inh 25.2
O=C(CSc1nnc(COc2ccccc2)o1)N1CCCC1	none
CC(C)NC(=O)N(C)C[C@H]1Oc2ccc(NS(=O)(=O)c3ccc(Cl)cc3)cc2CC(=O)N([C@@H](C)CO)C[C@@H]1C	none (no result: PP5 primary, PP1 inh)
CCOc1ccc(-n2c(SCC(=O)Nc3ccc(CC)cc3)nc3n[nH]c(C)c3c2=N)cc1	PP1 inh 16.3
Cc1cc(C(=O)CN2C(=O)C(=O)N(C3CCCC3)C2=O)c(C)n1CCc1ccccc1	none (no result: PP5 primary, pPAFAH inh, PP1 inh)
CC(=O)Oc1cccc(N2C(=O)C3C4C=CC(CC4)C3C2=O)c1 (stereo not drawn)	none
O=C(NC1CCCC1)C(c1cccs1)N(C(=O)c1csnn1)c1ccccc1F (stereo not drawn)	none
CCOC(=O)Cc1cc(=O)n2[nH]cc(-c3ccc(Cl)cc3)c2n1	pPAFAH inh 32.4
COc1ccc(NC(=O)Nc2cccc3c2O[C@H](CN(C)C(=O)Nc2ccccc2)[C@@H](C)CN([C@H](C)CO)C3=O)cc1	none (no result: PP5 primary, PP1 inh)
COc1ccc(CNc2ccc(Br)cc2)cc1	none
Cc1ccc(N(C(=O)C2CCC(=O)N2)C2(C(=O)NC3CCCCC3)CCCCC2)cc1 (stereo not drawn)	none
CN(CC(=O)Nc1ccc(F)c(F)c1F)C(=O)C1CCCC1	none
CC(C1CC2CCC1C2)n1c(-c2ccco2)n[nH]c1=S (stereo not drawn)	PAFAH1B2 inh 27.0
CC(CCc1ccccc1)NC(=O)COC(=O)c1cccn1C (stereo not drawn)	none
CC(Oc1ccc(Br)cc1)C(=O)Nc1ccc(S(=O)(=O)Nc2nccs2)cc1 (stereo not drawn)	PAFAH1B2 inh 28.5
CC1CCc2ccccc2N1C(N)=Nc1ccccc1 (stereo not drawn)	none
Cc1noc(C)c1-c1nc(CS(=O)(=O)c2ccc(Cl)cc2)no1	PAFAH1B2 inh 30
Cc1cccc2sc(NC(=O)C3CCN(C(=O)c4ccco4)CC3)nc12	none
O=C(Nc1ccc(F)cc1)c1ccc(S(=O)(=O)N2CCOCC2)o1	none (no result: PAFAH1B3 inh, PAFAH1B2 inh, PAFAH2 inh)
O=C1NN(c2cccc(Br)c2)C(=O)/C1=C/c1ccc(-c2cc([N+](=O)[O-])ccc2O)o1	PAFAH1B3 inh 31.4, pPAFAH inh 28.0, PAFAH2 inh 47.3
O=C(CSCc1ccc(Br)cc1)N1CCCC1	PAFAH1B2 inh 28.9
COc1cc(O)c2c(c1)OC(c1ccc(O)cc1)CC2=O (stereo not drawn)	none
O=[N+]([O-])c1cccc(-c2nc(-c3cccs3)c(-c3cccs3)[nH]2)c1	pPAFAH inh 28.5
O=C(CSc1ccc2ccccc2c1)NCc1cccs1	PAFAH1B2 inh 26.2
O=C(c1ccc(Cl)cc1[N+](=O)[O-])N1CCc2ccccc2C1	none

Screening data from PubChem BioAssay.
